The source of these data is PubChem BioAssay (NCATS).

Results filed as inconclusive are left out. Activity calls are given as the source filed them. Calls come from the whole dose curve; as a rule, active = well fitted curve in the direction sought with a large enough effect; inconclusive = small, poorly fitted or top-dose-only effect, or another doubt; inactive = no such curve, though single readings can be large; an effect the other way counts as inactive or inconclusive.

Test [1] in a line: U-118MG Cancer Cell Toxicity qHTS against the NCATS CANVASS Library (AID 1347351). Note: series mostly up to about 38 µM. Summed up: (§1)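 ATP content after 72 h treatment, detected by CellTiter-Glo luminescence (15min room-temperature development), reflects cell viability. Wells contained 1000 cells and received compounds at 11 concentrations.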
(In general: qHTS replaces the single test concentration by a dilution series.)

A short description of test [2]: COV-362 Cancer Cell Toxicity qHTS against the NCATS CANVASS Library (AID 1347352). Note: series mostly up to about 38 µM. The essentials: (§2)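 1000 cells/well, 4 h pre-incubation 37 °C/5% CO2; 11-pnt titration; 72 h; CellTiter-Glo 15 min RT, luminescence.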
A short description of test [3]: A2780 Cisplatin Sensitive Ovarian Cancer Cell Toxicity qHTS against the NCATS CANVASS Library (AID 1347353). Note: nearly all actives have a fitted effect of over 60% in size. Summed up: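 750 cells/well, 4 h settle; 11-pt cpd titration; 72 h, 37 °C, 5% CO2; ATPLite 10 min RT; luminescence read.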
Test [4] is described as follows: UWB1.289-WTBRCA1 Cancer Cell Toxicity qHTS against the NCATS CANVASS Library (AID 1347354). Summed up:
as §2

Test [5] is described as follows: KB-8-5-11 Cancer Cell Toxicity qHTS against the NCATS CANVASS Library (AID 1347364). Note: nearly all actives have a fitted effect of over 75% in size. Summed up: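 CellTiter-Glo luminescence after 72 h exposure; 500 KB-8-5-11 cells/well, DMEM/10% FBS, 37C, 5% CO2; compounds in 11-pt qHTS. Follow-up confirmation included medium with 1uM tariquidar.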
Test [6] in a line: SDT Cancer Cell Toxicity qHTS against the NCATS CANVASS Library (AID 1347365). Note: nearly all actives have a fitted effect of over 60% in size. Note: potency is the fitted concentration of half-maximal effect. Summed up: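 Luminescent ATP read-out (CellTiterGlo) after 72 hr compound exposure of dog glioma SDT cells, 500 per well. Eleven-point titrations; bortezomib titration run alongside as control.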
Test [7] in a line: KB-3-1 Cancer Cell Toxicity qHTS against the NCATS CANVASS Library (AID 1347366). Note: nearly all actives have a fitted effect of over 75% in size. Summed up:
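Cytotoxicity toward KB-3-1 cells (500/well, DMEM + 10% FBS) was scored by CellTiter-Glo luminescence following 72 hr exposure at 37C, with bortezomib titrated as control.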

A short description of test [8]: G06 Cancer Cell Toxicity qHTS against the NCATS CANVASS Library (AID 1347368). Note: nearly all actives have a fitted effect of over 60% in size. Note: potency is the fitted concentration of half-maximal effect. The essentials: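 ATP luminescence (CellTiterGlo) readout of cytotoxicity. Canine G06 glioma cells, 500/well, 72 hr incubation at 37C with compounds; bortezomib titration served as control.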
Test [9] is described as follows: MCF7 Cancer Cell Toxicity qHTS against the NCATS CANVASS Library (AID 1347369). The essentials: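 This 72 hr qHTS scored MCF7 viability by CellTiterGlo luminescence, with 500 cells/well; bortezomib titration ran as control.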
Test [10] has as its target Nuclear receptor subfamily 1 group I member 3 (Homo sapiens) (UniProt Q14994). Put plainly: qHTS for Constitutive Androstane Receptor (CAR) Antagonist screened against the NCATS CANVASS Library (AID 1347372).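 Note: cells stimulated with 50 nM CITCO agonist so inhibition reflects antagonism; luciferase from CYP2B6 promoter reporter driven by hCAR in HepG2 cells; series mostly up to about 46 µM.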 The essentials: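 Cells were seeded and left 4hr to attach, then received compound at 11 concentrations and 50 nM CITCO. Following 24hr incubation, fluorescence viability and luciferase luminescence were read sequentially.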

Test [11] in a line: qHTS for Hypoxia signaling pathway (HIF-1) antagonists against the NCATS CANVASS Library (AID 1347374).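 Note: HRE-bla ME-180 cells stimulated with cobalt chloride to stabilize HIF-1alpha; series mostly up to about 38 µM; nearly all actives have a fitted effect of over 60% in size.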 Summed up: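 Beta-lactamase reporter under HRE control in ME-180 cells; CoCl2 stimulus (60 uM solution as added), compounds 11-pt qHTS, 17 h 37C. CCF4 dye 2 h RT, 460/530 nm emission. CellTiter-Glo viability in same wells.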
The nature of test [12]: qHTS for H2AX Agonists against the NCATS CANVASS Library (AID 1347378).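 Note: phospho-H2AX S139 level in CHO-K1 lysates by TR-FRET emission ratio.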 The essentials: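 Signal is the 665/620 nm emission ratio from europium cryptate and d2 antibody pair, rising with S139-phosphorylated H2AX. CHO-K1 cells saw test agents for 3 hr at 37C; detection ran 24 hr at room temperature.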
Test [13] can be described thus: Cytotoxicity qHTS for assessment of Hepg2 cells membrane integrity screened against the NCATS CANVASS Library (AID 1347387). Summed up: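 LDH release read by fluorescence (560 nm ex/590 nm em) after CytoTox-ONE addition and 10 min RT; signal tracks lysed cells. HepG2, 2000 cells/well, plated overnight; compound 5 hr, 37C, 5% CO2, final 0.59 nM - 46 uM, 11 points.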

Test [14] can be described thus: qHTS for activators of Nrf2/ARE signaling pathway screened against the NCATS CANVASS Library (AID 1347391). Note: nearly all actives have a fitted effect of over 60% in size. Summed up:
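HepG2 ARE-bla; cpd 11-pt qHTS, 16 h 37C/5% CO2; CCF4 substrate 2 h RT; read ex 405 / em 460 + 530 nm. Viability by CellTiter-Glo luminescence, 30 min RT.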

Test [15] can be described thus: qHTS for inhibitors of Wild type Zika virus screened against the NCATS CANVASS Library (AID 1347396).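 Note: ATP luminescence of surviving cells so rescue from viral cell killing; series mostly up to about 46 µM.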 The essentials:
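Vero 766 (African green monkey) cells, 1000 per well, attached overnight, then compounds were added in an 11-point series before wild-type Zika virus infection. After 72 h at 37C, cell viability was read as CellTiter Glo luminescence.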

The nature of test [16]: OV-SAHO Cancer Cell Toxicity qHTS against the NCATS CANVASS Library (AID 1347348). Note: series mostly up to about 38 µM; nearly all actives have a fitted effect of over 55% in size. The essentials:
as §1

The nature of test [17]: Redox Reaction Profiling qHTS: Assay Interference Panel against the NCATS CANVASS Library (AID 1347401). Note: potency is the fitted concentration of half-maximal effect. Summed up:
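Quantitative HTS over an 11-point series was run in HEPES pH 7.3 with 50 mM NaCl, 200 uM DTT and 5 uM resazurin. Initial and 15-min resorufin fluorescence readings were taken.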

Test [18] is described as follows: Tertiary RLuc qRT-PCR qHTS assay for Zika virus inhibitors (AID 1347169). Note: top concentration of the series differs between compounds; nearly all actives have a fitted effect of over 55% in size. The essentials: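 Inhibition of ZIKV-RLuc replication in Vero cells, read as Renilla luminescence 1-1.5 hrs after live-cell substrate addition, following 48-72 hrs infection at MOI 1-2 in presence of compound.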
Background: In qPCR the cycle at which signal appears reflects the starting amount.

Test [19] in a line: Viability qHTS for inhibitors of the SERCaMP assay screened against the NCATS CANVASS Library (AID 1347400). Note: series mostly up to about 92 µM; nearly all actives have a fitted effect of over 70% in size. Summed up: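 CellTiter-Glo luminescence readout after 48 h compound exposure (11-pnt qHTS series) of SH-SY5Y-GLuc SERCaMP MJH297 cells seeded at 1000 cells/well; bortezomib positive control.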

Chain of Nuclear receptor subfamily 1 group I member 3 (Homo sapiens) (Q14994 whole entry, looked up): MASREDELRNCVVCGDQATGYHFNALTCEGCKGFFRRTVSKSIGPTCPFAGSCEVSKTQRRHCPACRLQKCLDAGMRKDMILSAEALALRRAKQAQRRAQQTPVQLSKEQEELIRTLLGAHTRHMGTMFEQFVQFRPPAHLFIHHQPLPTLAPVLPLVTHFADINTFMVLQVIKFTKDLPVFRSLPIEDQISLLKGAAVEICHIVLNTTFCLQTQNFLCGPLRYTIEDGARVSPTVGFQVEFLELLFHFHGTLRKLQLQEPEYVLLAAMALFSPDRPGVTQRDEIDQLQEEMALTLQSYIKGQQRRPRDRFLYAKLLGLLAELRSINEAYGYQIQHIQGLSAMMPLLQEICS

In the case of `C=C1C[C@@]23C=CC(=O)[C@@](C)(CCC(=O)Nc4c(OC5O[C@H](CO)[C@@H](O)[C@H](O)[C@H]5O)ccc(C(=O)O)c4O)C2C[C@@H]1CC3` (some centres not stated), the Potency result in test [1], in test [2], in test [3], in [4], in test [5] and in [6] was “inactive” throughout. Also, the Potency result in test [7], in [8], in test [9], in [10], in [11] and in test [12] was “inactive” throughout. Also, the Potency entry in [14] and in [15] was “inactive” each time. Moreover, the result in test [13] was inactive.

For `CC(=O)NC[C@@H]1O[C@H](CC/C=C(C)/C(C)=C/C=O)[C@H](C)C[C@H]1O`, the Potency entry in test [16], in test [1], in test [2], in test [4], in test [5] and in test [7] was “inactive” throughout. Moreover, the Potency result in [8], in test [9], in test [10], in [11], in [12] and in test [15] was “inactive” throughout. Moreover, in [17], the Potency result is “inactive”. The outcome in test [13] was inactive.

For `O=C(Nc1ccc(C(=O)OCc2cc(=O)n3c4c(sc3n2)CCCC4)cc1)c1ccc(F)cc1`, the Potency entry in [18] was “inactive”.

Take `CC[C@@H]1C[C@@]2(CC)OC(=O)[C@@]3(CC)OC(=O)[C@@H]1[C@@H]23`: the Potency result in [16], in test [1], in [2], in [3], in test [4] and in test [5] was “inactive” in each case. The Potency entry in test [6], in test [7], in test [8], in test [9], in [10] and in [11] was “inactive” throughout. Also, the Potency result in test [12], in test [14], in [15], in test [19] and in [17] was “inactive” throughout. Besides, in test [13], the compound was called inactive.

As for `CC1(C)CCC[C@]2(C)[C@@H]1CC[C@@]13C[C@@H](CC[C@H]12)C(C)(O)C3` (some centres not stated), the Potency entry in test [16], in test [1], in [2], in test [3], in test [4] and in test [5] was “inactive” in each case. In addition, the Potency result in test [6], in test [7], in [8], in test [9], in test [10] and in [11] was “inactive” throughout. Moreover, the Potency result in test [12], in [14], in [15], in test [19] and in [17] was “inactive” throughout. Also, the outcome in test [13] was inactive.

`COc1ccc(CCCc2cc(O)c(OC)c(O)c2)c(O)c1O`: the Potency result in [16], in test [1], in test [2], in test [3], in test [4] and in test [5] was “inactive” throughout. In addition, the Potency entry in test [9], in test [10], in [11], in [12], in test [15] and in [19] was “inactive” in each case. For the same compound, the Potency is 166 nM (active) in test [6], 14.8 nM (active) in test [8] and 21500 nM (active) in test [17]. In addition, in test [13], the outcome was inactive.
